{"source": "PubChem BioAssay AID588727", "about": "(Southern Research Specialized Biocontainment Screening …, 2011)", "note": "In all, about 350,000 compounds went through this assay and about 450 (0.13%) were called active. No rule for the calls is given here. The list is a sample of the results. Potency and affinity values are given separately."}
{"assay": "inhibitors of VEEV TC-83 cytopathic effect, confirmation, Vero cells (AID 588727)", "conditions": "VEEV TC-83 cytopathic effect inhibition, at 20 µM; active compounds read high unless noted"}
{"smiles": "Cc1cccc(C(=O)NCCNC(=O)c2cccc(C)c2)c1", "inhibition": "inactive"}
{"smiles": "CNC(=O)C1=C(C)Nc2nc3ccccc3n2C1c1ccc(F)cc1", "note": "(centres undefined)", "inhibition": "0.17% (inactive)"}
{"smiles": "O=C(CC(=O)c1cccc([N+](=O)[O-])c1)Nc1ccccc1Cl", "inhibition": "inactive"}
{"smiles": "Cc1ccc(S(=O)(=O)N2C[C@@H](C)[C@]3(C2)[C@H](O)[C@H](OC(=O)NCc2ccccc2)C[C@H]2C(=O)N(c4ccccc4)C(=O)[C@H]23)cc1", "inhibition": "5.33% (inactive)"}
{"smiles": "Cc1ccc(S(=O)(=O)N2C[C@@H](C)[C@]3(C2)[C@H](O)[C@H](OC(=O)NC2CC2)C[C@H]2C(=O)N(c4ccccc4)C(=O)[C@H]23)cc1", "inhibition": "11.5% (inactive)"}
{"smiles": "COCCNC(=O)CN(c1ccc(OC)c(OC)c1)S(=O)(=O)c1ccc(C)cc1", "inhibition": "1.04% (inactive)"}
{"smiles": "COC(=O)c1ccc(-n2c(C)cc(C(=O)COC(=O)CNS(=O)(=O)c3ccc(C)cc3)c2C)cc1", "inhibition": "0.63% (inactive)"}
{"smiles": "CCC(CC)c1nnc(NC(=O)c2c(C)nn(Cc3ccccc3Cl)c2C)s1", "inhibition": "7.55% (inactive)"}
{"smiles": "CC(=O)Nc1ccc(NC(=O)c2c(C)nn(Cc3ccccc3Cl)c2C)cc1", "inhibition": "inactive"}
{"smiles": "CC1CC(=O)N(C)c2cc([N+](=O)[O-])ccc2N1", "note": "(centres undefined)", "inhibition": "1.14% (inactive)"}
{"smiles": "COC(=O)c1cccc(NC(=S)N2CCOCC2)c1", "inhibition": "0.95% (inactive)"}
{"smiles": "CCCCCC(=O)N1C[C@@H](n2cc(COC(=O)c3ccccc3)nn2)[C@H](O)C[C@@H]1c1ccccc1", "inhibition": "inactive"}
{"smiles": "c1ccc(-c2nc3c([nH]2)CCc2nonc2-3)cc1", "inhibition": "2.3% (inactive)"}
{"smiles": "COn1c(-c2ccccc2)nc2c1CCc1c-2no[n+]1[O-]", "inhibition": "5.93% (inactive)"}
{"smiles": "Cc1ccccc1CC(=O)c1ccc(O)c(C)c1O", "inhibition": "5.23% (inactive)"}
{"smiles": "CCc1ccc(NC(=O)CS(=O)CC(=O)Nc2ccc(-n3cnnn3)c(C)c2)cc1", "note": "(centres undefined)", "inhibition": "2.1% (inactive)"}
{"smiles": "CCOc1ccc(/C=C/c2nc(C#N)c(NCCCOC)o2)cc1", "inhibition": "6.2% (inactive)"}
{"smiles": "CCNc1oc(/C=C/c2ccc(OCC)cc2)nc1C#N", "inhibition": "6.65% (inactive)"}
{"smiles": "CC1=C(C(=O)Nc2ccccn2)C(c2ccc(Br)cc2)NC(=S)N1", "note": "(centres undefined)", "inhibition": "2.92% (inactive)"}
{"smiles": "O=C(O)c1ccccc1Nc1ccc([N+](=O)[O-])cc1C(=O)O", "inhibition": "inactive"}
{"smiles": "O=C(O)c1cc([N+](=O)[O-])ccc1Nc1ccccc1", "inhibition": "0.6% (inactive)"}
{"smiles": "O=C(Nc1cccnc1)c1cccnc1Cl", "inhibition": "0.62% (inactive)"}
{"smiles": "CCOc1ccc(C(=O)Nc2ccc(N3CCN(C)CC3)cc2)cc1", "inhibition": "2.08% (inactive)"}
{"smiles": "CCCCOc1ccc(C(=O)Nc2ccc(N3CCN(C(C)=O)CC3)cc2)cc1", "inhibition": "3.29% (inactive)"}
{"smiles": "CCc1ccc(NC(=O)CC2C(=O)N(c3cccc(OC)c3)C(=O)N2CCOC)cc1", "note": "(centres undefined)", "inhibition": "1.82% (inactive)"}
{"smiles": "Cc1cccc(N(Cc2ccccc2)C(=O)CSC(C)C(=O)Nc2cc(C)on2)c1", "note": "(centres undefined)", "inhibition": "7.94% (inactive)"}
{"smiles": "Cc1cc(NC(=O)C(C)SCC(=O)OCC(=O)N(Cc2ccccc2)C(C)(C)C)no1", "note": "(centres undefined)", "inhibition": "1.5% (inactive)"}
{"smiles": "CCOC(=O)Cn1cc(C(=O)C2CC2)c2ccccc21", "inhibition": "1.2% (inactive)"}
{"smiles": "COc1cccc(-n2c(CN3CCOCC3)nc3ccc([N+](=O)[O-])cc3c2=O)c1", "inhibition": "7.79% (inactive)"}
{"smiles": "O=c1c2cc([N+](=O)[O-])ccc2nc(CN2CCN(c3ccccn3)CC2)n1-c1ccccc1F", "inhibition": "1.21% (inactive)"}
{"smiles": "COc1cccc(-n2c(CN3CCN(c4ccccc4)CC3)nc3ccc([N+](=O)[O-])cc3c2=O)c1", "inhibition": "2.74% (inactive)"}
{"smiles": "CCC(CC)N1CCN(Cc2nc3ccc([N+](=O)[O-])cc3c(=O)n2-c2ccccc2F)CC1", "inhibition": "22.2% (inactive)"}
{"smiles": "COc1cc(NC(=O)c2sc3ncn(CC(=O)N4CCCCC4C)c(=O)c3c2C)cc(OC)c1OC", "note": "(centres undefined)", "inhibition": "11.6% (inactive)"}
{"smiles": "Cc1ccc(CN2CC(C(=O)NNC(=O)c3ccc(F)cc3)CC2=O)cc1", "note": "(centres undefined)", "inhibition": "inactive"}
{"smiles": "COCCCNC(=O)c1cc(-c2cccnc2)nc2ccccc12", "inhibition": "inactive"}
{"smiles": "COCCNC(=O)COC(=O)c1cc(-c2ccc(OC)cc2)nc2ccccc12", "inhibition": "0.73% (inactive)"}
{"smiles": "CN(C)CCN(Cc1cc2cc3c(cc2nc1Cl)OCO3)C(=O)c1ccco1", "inhibition": "1.49% (inactive)"}
{"smiles": "Cc1cccc2cc(CN(CCN(C)C)C(=S)NCc3ccco3)c(=O)[nH]c12", "inhibition": "6.74% (inactive)"}
{"smiles": "CCN(CC)CCNC(=O)c1cc2c(=O)n(CC)c3ccccc3c2s1", "inhibition": "8.46% (inactive)"}
{"smiles": "CC1(C)NC(=O)N(CC(O)CN2CCOCC2)C1=O", "note": "(centres undefined)", "inhibition": "1.64% (inactive)"}
{"smiles": "Cc1cc(NC(=O)COc2ccccc2C)ccc1NC(=O)c1ccco1", "inhibition": "2.11% (inactive)"}
{"smiles": "COc1ccc(S(=O)(=O)N(C)c2ccc(C(=O)Nc3cccnc3)cc2)cc1", "inhibition": "8.16% (inactive)"}
{"smiles": "C=C1CC2C(=O)N(Cc3cc(OC)ccc3OC)C(C(=O)OCC)(C(=O)OCC)C1N2C(=O)OC(C)(C)C", "note": "(centres undefined)", "inhibition": "inactive"}
{"smiles": "CCN1C/C(=C/c2ccc(OC)c(O)c2)C(=O)/C(=C/c2ccc(OC)c(O)c2)C1", "inhibition": "inactive"}
